# From PubChem BioAssay AID492993 (Johns Hopkins Ion Channel Center, 2010)
# The whole screen tested about 4,900 compounds, of which about 200 (4.1%) were called active.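 How the source made its calls: active means thallium signal drop more than 5 SD beyond the mean of the no-compound control wells, seen in both duplicate plates; inactive means the rest.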 Shown is part of a subset that was picked to be rich in actives.
# Molecular target: Inward rectifier potassium channel 2 (Mus musculus) (UniProt P35561)
# Experiment: off-target Kir2.1 potassium flux block – cell-based, HEK293, thallium flux, selectivity assay for KCNK9 modulator project, confirmation (AID 492993);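 on inhibition: signal is fluorescence rise after thallium addition divided by baseline fluorescence; plate controls were assay buffer only for no effect and full block by chlorpromazine control for full effect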
# Conditions: Kir2.1 cells, FluxOR thallium flux fluorescence, at 10 µM; stronger effect = higher value
# Sequence of Inward rectifier potassium channel 2 (Mus musculus) (P35561 whole entry, looked up): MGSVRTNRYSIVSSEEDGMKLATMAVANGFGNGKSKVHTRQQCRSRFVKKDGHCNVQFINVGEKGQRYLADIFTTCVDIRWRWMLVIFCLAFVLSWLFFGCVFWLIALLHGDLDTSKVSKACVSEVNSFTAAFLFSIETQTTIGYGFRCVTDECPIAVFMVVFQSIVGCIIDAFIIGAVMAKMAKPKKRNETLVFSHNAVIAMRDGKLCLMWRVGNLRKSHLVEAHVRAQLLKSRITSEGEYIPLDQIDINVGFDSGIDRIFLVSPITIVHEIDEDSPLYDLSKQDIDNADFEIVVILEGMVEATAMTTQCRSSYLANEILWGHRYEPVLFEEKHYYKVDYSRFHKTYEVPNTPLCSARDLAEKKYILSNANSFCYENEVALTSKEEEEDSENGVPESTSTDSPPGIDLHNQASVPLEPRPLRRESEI
row,SMILES,inhibition
1,CCCCCCCCCCCCn1ccc(=N)cc1,75% (active)
2,CC(C)(C)c1ccc(CN2C(=O)CN=C(c3ccccc3)c3ccccc32)cc1,inactive
3,CCOC(=O)C1SC2(C(F)(F)C(F)F)CC1(O)c1c(c(OC)c3occc3c1OC)O2 (stereo not given),inactive
4,CC(C)(C)c1ccc(OC(=O)N2CCCCC2)cc1,inactive
5,CCCCCCN=C(CC)c1c(O)n(CCCC)c(=O)[nH]c1=O,inactive
